A selection: hits, their analogues and other compounds. The true share with any hit is near 4.1%.
KLF5 inh: kruppel-like factor 5 inhibition; AID 1700; inhibition, % at 5 µM; DLD-1 KLF5 promoter-luciferase reporter, luminescence; actives 0.23% (n = 290,000);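 active = inhibition above a per-plate limit of that plate's mean compound inhibition plus 3 SD, cut at about 60% in these data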;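 also: 0% = DMSO wells and 100% = LY294002 at 200 µM; higher means less KLF5 promoter-driven luciferase light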
aSyn 5UTR inh: MLPCN primary screen, SNCA 5' untranslated region | actives 0.82% (n = 300,000) | AID 1813 | inhibition, % (tested at 7.5 µM) | alpha-synuclein 5'UTR reporter, inhibitor activity; in the data active = inhibition above about 60%;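 also: H4 neuroglioblastoma cells stably carrying SNCA 5'UTR luciferase fusion; 0% = DMSO wells and 100% = positive control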
697 NFkB inh: inhibitors of the PMA/ionomycin-induced NF-kB reporter in 697 B cells; inhibition, % at 4 µM; AID 435022; actives 0.33% (n = 330,000); 697 B-cell NF-kB luciferase reporter, 16 h; in the data active = inhibition above about 35%
Mdm2 MdmX PPI: human Mdm2/MdmX binding inhibition; O15151+Q00987; SaOS-2 split-luciferase Mdm2/MdmX complementation, luminescence; inhibition, % at 8 µM; actives 3% (n = 330,000);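 active = inhibition of at least 50% at 8 µM in the primary screen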
Target sequence (O15151 whole entry, looked up): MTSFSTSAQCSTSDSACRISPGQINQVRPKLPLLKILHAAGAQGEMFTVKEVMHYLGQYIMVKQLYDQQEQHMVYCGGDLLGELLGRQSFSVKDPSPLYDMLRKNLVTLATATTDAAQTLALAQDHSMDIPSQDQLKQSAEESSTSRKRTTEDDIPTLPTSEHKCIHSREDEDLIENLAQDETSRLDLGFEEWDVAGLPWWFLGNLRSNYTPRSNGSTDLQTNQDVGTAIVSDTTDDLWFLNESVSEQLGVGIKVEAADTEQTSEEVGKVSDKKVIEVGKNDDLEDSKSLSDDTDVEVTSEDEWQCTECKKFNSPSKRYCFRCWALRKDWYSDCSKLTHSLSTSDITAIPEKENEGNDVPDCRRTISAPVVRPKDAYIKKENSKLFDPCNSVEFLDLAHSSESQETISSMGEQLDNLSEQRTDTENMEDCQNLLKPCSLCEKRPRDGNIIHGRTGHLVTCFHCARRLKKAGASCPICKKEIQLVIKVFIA
Target sequence (Q00987 whole entry, looked up): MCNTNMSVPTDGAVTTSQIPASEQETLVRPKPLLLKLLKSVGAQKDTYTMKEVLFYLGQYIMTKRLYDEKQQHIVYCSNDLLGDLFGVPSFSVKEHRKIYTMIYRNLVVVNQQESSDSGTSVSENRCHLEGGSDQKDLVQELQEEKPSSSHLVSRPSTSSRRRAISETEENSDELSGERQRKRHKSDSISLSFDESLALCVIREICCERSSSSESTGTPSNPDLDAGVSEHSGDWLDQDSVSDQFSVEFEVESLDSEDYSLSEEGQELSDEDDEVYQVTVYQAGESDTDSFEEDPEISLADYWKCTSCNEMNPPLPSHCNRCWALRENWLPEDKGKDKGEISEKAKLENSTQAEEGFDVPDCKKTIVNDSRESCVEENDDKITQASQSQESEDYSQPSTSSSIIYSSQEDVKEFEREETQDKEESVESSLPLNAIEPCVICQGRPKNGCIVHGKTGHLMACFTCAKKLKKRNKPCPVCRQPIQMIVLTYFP
Gli-Sufu antag: antagonists of Gli-Sufu signaling; Sufu-KO-LIGHT fibroblasts, Gli luciferase reporter luminescence; inhibition, % at 5 µM; actives 0.74% (n = 340,000); AID 588413;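 active = inhibition above about 55%, limit read from the data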;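 also: 0% = DMSO-treated cells and 100% = wells with medium but no cells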
Jurkat NFkB inh: lowers PMA/ionomycin-induced NF-kB signal in Jurkat cells. AID 435003. PMA/ionomycin-induced NF-kB luciferase reporter, luminescence. actives 0.53% (n = 330,000). inhibition, % at 4 µM; in the data active = inhibition above about 50%
Gli antag conf: Gli-SUFU antagonism confirmation, single concentration | shares compounds with Gli-Sufu antag | Sufu-KO-LIGHT cells, Gli luciferase reporter, luminescence | inhibition, % at 5 µM | actives 40% (n = 2,500) | AID 602428;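 active = mean inhibition at 5 µM reaching about 45%, limit read from the data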;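 also: plate controls were DMSO-treated cells for no effect and wells lacking cells for full effect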
Gli cytotox: counter-screen for Gli-SUFU antagonists: cytotoxicity; AID 651994; shares compounds with Gli-Sufu antag; actives 32% (n = 2,500); Sufu-KO-LIGHT cells cytotoxicity, ATP luminescence; cytotoxicity, % at 5 µM;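 active = mean cytotoxicity at 5 µM above about 25%, limit read from the data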;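 also: cells exposed to compound overnight for roughly 16 to 18 hours; plate controls were DMSO wells with cells for no effect and medium without cells for full effect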
Wnt3a cs: Wnt3a reporter inhibition counter-screen | actives 20% (n = 2,500) | Wnt-LIGHT cells, Wnt3a-driven luciferase reporter, luminescence | AID 651995 | inhibition, % at 6.25 µM | shares compounds with Gli-Sufu antag;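 active = mean inhibition above about 25%, limit read from the data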
Starred values were filed as active, the others as inactive; nt = not tested or not shown.

SMILES	KLF5 inh	aSyn 5UTR inh	697 NFkB inh	Mdm2 MdmX PPI	Gli-Sufu antag	Jurkat NFkB inh	Gli antag conf	Gli cytotox	Wnt3a cs
CCC(C(=O)Nc1ccc2c(c1)OCCO2)n1c(=O)[nH]c2ccccc2c1=O (centres undefined)	-5.6	-24.5	-1.4	21.7	52.8	4.9	22.6	-8.2	48.1*
C/C(CC(=O)NCc1ccccc1)=N\NC(=O)c1cnccn1	-14.3	5.0	13.1	-8.7	50.2	7.5	18.7	2.3	9.7
CN(C)C(CNC(=O)c1ccc(S(=O)(=O)Nc2ccccc2F)cc1)c1ccco1 (centres undefined)	nt	nt	4.4	-3.0	-6.2	5.6	nt	nt	nt
COc1cccc(-c2cc(C(F)(F)F)nc(-n3ccc([N+](=O)[O-])n3)n2)c1	-10.2	17.5	15.0	-11.9	14.7	4.5	nt	nt	nt
O=C(Cc1cccs1)Nc1cccc(-c2nc3ccccc3o2)c1	1.7	-41.7	-20.8	-49.7	99.0*	-8.1	20.4	13.8	-6.3
Cc1cn2c(-c3ccncc3)nnc2s1	2.0	-8.1	16.4	25.4	54.0	9.2	24.1	20.7	7.1
COc1ccc(-c2noc(CCC(=O)N3CCN(c4ccccc4F)CC3)n2)cc1	nt	nt	-12.8	-2.7	-5.6	nt	nt	nt	nt
COc1ccccc1NC(=O)Cn1cc(C(=O)c2ccco2)c2ccccc21	-15.0	-14.2	11.4	-5.8	56.0*	-5.5	69.1*	38.2*	30.7*
CCOC(=O)/C(=N/Nc1ccccc1)Sc1nnc(CCc2ccccc2)n1-c1ccccc1	5.5	-24.4	-3.7	0.1	0.0	4.6	nt	nt	nt
COc1ccc(F)cc1COc1nc(C)nc2ccccc12	-18.4	4.2	5.6	3.2	60.7*	-10.1	19.1	8.8	10.7
CCN1/C(=C/C=C/C=C/C=C/c2sc3ccccc3[n+]2CC)Sc2ccccc21	-10.6	-38.6	3.6	22.9	82.9*	6.6	90.8*	32.3*	44.6*
CC1=CC(C)C(/C=N/N=C(N)N)C(C)C1 (centres undefined)	-23.8	-17.7	3.9	26.9	6.8	5.0	nt	nt	nt
CCc1nnc(NC(=O)C(C)C)s1	-2.0	8.6	2.8	-6.5	92.6*	0.9	10.6	-13.6	4.8
O=C(NNC1CC(=O)N(c2ccc(Br)cc2)C1=O)c1cccs1 (centres undefined)	0.9	3.6	26.1	6.9	2.3	15.5	nt	nt	nt
CN1/C(=C\C=N\NC(=O)c2ccc(O)cc2)C(C)(C)c2ccccc21	-10.0	8.5	-6.2	28.2	75.6*	38.8	65.1*	25.5*	11.9
Cc1nn(Cc2cccc(F)c2)c(C)c1NC(=O)c1c(Cl)cnn1C	-9.5	8.1	10.8	11.1	0.9	-1.4	nt	nt	nt
COc1ccc(Cl)cc1C(=O)NNC(=O)CSc1nnc2ccccn12	-8.6	7.6	14.8	0.3	53.1	-13.8	18.1	2.0	17.8
CSc1nc2[nH]c3c(c2c2nncn12)CC(C)(C)OC3	-5.8	-7.7	15.1	-10.6	98.5*	-5.8	26.9	5.5	-15.4
COC(=O)c1ccc(NC(=O)c2cc(-c3ccccn3)nc3ccccc23)cc1	-8.1	17.9	4.3	26.2	-12.0	0.0	nt	nt	nt
Cc1ccc2oc3c(SCc4nc5ccccc5[nH]4)nc(C)nc3c2c1	nt	nt	9.7	13.0	3.2	4.4	nt	nt	nt
CC(C)CCNC(=O)C1CCN(S(=O)(=O)c2ccc3c(c2)CC(C)N3C(=O)C2CC2)CC1 (centres undefined)	-24.7	28.3	23.9	23.0	7.6	14.5	nt	nt	nt
CC(C)(C)C(=O)NC(=S)Nc1ccccc1C(=O)NC1CCCCC1	-9.9	-6.3	-13.9	10.5	76.2*	7.5	21.1	46.2*	-20.6
Brc1ccc(-c2noc(-c3ccccn3)n2)o1	-92.0	-1.7	-102.7	-53.2	-64.1	-83.2	nt	nt	nt
COc1ccc(CN(C)C(=O)COC(=O)c2c(-c3ccccc3Cl)noc2C)cc1	-32.8	11.0	-11.9	1.3	54.6	9.2	21.9	0.6	0.2
O=C(Cn1ccc([N+](=O)[O-])n1)c1ccccc1	-14.3	-4.1	-13.7	-19.0	50.7	-17.1	8.5	20.6	-5.1
SMILES	KLF5 inh	aSyn 5UTR inh	697 NFkB inh	Mdm2 MdmX PPI	Gli-Sufu antag	Jurkat NFkB inh	Gli antag conf	Gli cytotox	Wnt3a cs
CCCCNC(=O)c1cn(CC)c2ccc(S(=O)(=O)N3CCCCCC3)cc2c1=O	-13.6	4.3	16.3	2.4	52.0	23.2	19.3	40.1*	-28.4
Cc1nnc(N(C)C(=O)c2ccc3c(c2)OCO3)s1	-15.6	-6.8	-21.9	-47.9	-10.4	-18.9	nt	nt	nt
CC(C)n1c(NCCc2ccccc2)nc2c1c(=O)n(C)c(=O)n2C	-18.4	10.3	-57.7	33.5	51.0	22.7	59.1*	37.8*	-5.1
O=C(c1ccccc1F)N1CCCc2ccccc21	-16.4	-11.4	-3.3	9.1	8.3	-14.5	nt	nt	nt
Cc1c(NC(=O)Nc2ccc(F)cc2F)c(=O)n(-c2ccccc2)n1C	-16.7	-2.3	17.8	13.9	-23.8	-5.4	nt	nt	nt
COc1ccc(CNC(=O)COc2ccc(F)cc2)cc1	-1.1	8.6	7.2	25.2	14.4	-7.4	nt	nt	nt
Cc1ccc2c(CC(=O)NCCc3ccc(S(N)(=O)=O)cc3)coc2c1	19.1	6.5	19.5	25.2	-13.9	9.6	nt	nt	nt
S=c1[nH]nc(-c2cc(-c3ccccc3)n[nH]2)n1/N=C/c1ccccc1	-1.9	-35.4	-21.7	-7.6	9.3	1.2	nt	nt	nt
COc1cccc2sc(=NC(=O)CS(=O)(=O)c3ccc(F)cc3)n(C)c12	nt	-2.1	-17.2	10.5	61.2*	-17.5	52.9*	28.5*	14.2
O=C(c1ccc(Cl)cc1)c1ccc(OCC(=O)N2CCOCC2)cc1	14.2	11.3	-18.4	10.1	68.9*	-15.3	15.3	20.9	-36.5
CC(=O)N1CCN(C(=O)c2c(-c3ccccc3)noc2C)CC1	nt	nt	9.7	12.3	58.9*	2.0	24.7	8.2	-12.5
CN(C(=O)CSc1nnc(-c2ccncc2)n1Cc1ccccc1)C1CCS(=O)(=O)C1 (centres undefined)	-38.0	14.9	-1.0	20.6	nt	4.4	nt	nt	nt
CCOc1ccc(S(=O)(=O)Nc2cccc(C(=O)NCCCn3ccnc3)c2)cc1	nt	nt	-23.2	-18.6	nt	-10.7	nt	nt	nt
